Results taken from PubChem BioAssay (NCATS).
Results filed as inconclusive are left out. Active and inactive are the calls of the source. Unless noted, calls come from the whole dose curve; as a rule, active = well fitted curve in the direction sought with a large enough effect; inconclusive = small, poorly fitted or top-dose-only effect, or another doubt; inactive = no such curve, though single readings can be large; an effect the other way counts as inactive or inconclusive.

Legend:
[1] = qHTS for inhibitors of adenylyl cyclases using a fission yeast platform: a pilot screen against the NCATS LOPAC library (AID 1347410);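 note: plate controls were DMSO vehicle for no effect and DPI positive control for full effect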
Method in brief: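 Growth medium went into the plates first, then compounds were pinned (final up to 57 µM), then CHP2027 yeast were added. Plates were incubated overnight (18 h) at 30C in the dark, and GFP was measured by laser scanning cytometry.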

[2] = Validation qHTS assay for inhibitors of Activation Induced Cytidine Deaminase (AID): UDG Counterscreen signal (AID 1347427); note: potency is the fitted concentration of half-maximal effect
Method in brief: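 Counterscreen read of UDG activity (2 U/mL, 4/3x) in the FRET deamination format with AID (1 uM, 4/3x), DJC20/DJC23 substrates (250 nM, 4x), 4 h at room temperature. NaOH stop, fluorescence at 560 ex/665 em.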

[3] = target: Single-stranded DNA cytosine deaminase (Homo sapiens) (UniProt Q9GZX7); test: Validation qHTS assay for inhibitors of Activation Induced Cytidine Deaminase (AID): AID signal (AID 1347429); note: % is set by controls: 0 for no effect and ±100 for the full control effect
Method in brief: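 Fluorescence at 540 nm excitation and 590 nm emission reports ssDNA cytosine deamination by AID, with UDG in the same well. Compound-treated reactions ran 4 hr at room temperature with DJC20/DJC23 substrate, followed by 30 min NaOH treatment.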

[4] = target: Calcium and integrin-binding protein 1 (Homo sapiens) (UniProt Q99828); test: Validation qHTS for Identification of Calcium Integrin Binding protein 1 (CIB1) Competitor (AID 1508618); note: % is set by controls: 0 for no effect and ±100 for the full control effect
Method in brief: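 In this qHTS validation, the LOPAC set (up to 114 uM) was tested for blocking CIB1 binding to a fluorescein-tagged alphaIIb peptide, with FP detection at 480/540 nm.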

[5] = Primary qHTS for small molecule stabilizers of the endoplasmic reticulum resident proteome: Secreted ER Calcium Modulated Protein (SERCaMP) assay (AID 1508630); note: potency is the fitted concentration of half-maximal effect
Method in brief: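 GLuc-SERCaMP-expressing SH-SY5Y cells, pretreated 16 h with compound, are challenged with thapsigargin to empty ER calcium stores; after 4 h, coelenterazine is added directly to the medium and luminescence is imaged.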

Papain (Carica papaya) = Papain (Carica papaya) (UniProt P00784); test: Primary qHTS assay for inhibitors of the protease papain (AID 1645873);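 note: papain turnover of Z-FR-AMC read as the AMC fluorescence gain over 10 min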; note: potency is the fitted concentration of half-maximal effect
[6] = Primary qHTS for inhibitors of La Crosse Virus (LACV) - induced cell death in SH-SY5Y cells (AID 1508616); note: potency is the fitted concentration of half-maximal effect
Method in brief: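 Protection against LACV-induced cell death is scored in SH-SY5Y cells exposed to compounds and virus (0.01 MOI) for 6 days. Data normalized to virus-infected DMSO wells and virus-free DMSO wells.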

[7] = Counterscreen qHTS for small molecule stabilizers of the endoplasmic reticulum resident proteome: GLuc-NoTag assay (AID 1508627); note: potency is the fitted concentration of half-maximal effect
Method in brief: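 SH-SY5Y cells stably expressing constitutively secreted GLuc without SERCaMP tag, exposed to compound for 19 hr, then to 100 nM thapsigargin for 4 hr at 37C. Medium luciferase was read by coelenterazine luminescence without lysis.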

[8] = Confirmatory qHTS for small molecule stabilizers of the endoplasmic reticulum resident proteome: Secreted ER Calcium Modulated Protein (SERCaMP) assay (AID 1508628); note: nearly all actives have a fitted effect of over 40% in size; note: potency is the fitted concentration of half-maximal effect
Method in brief: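 SH-SY5Y cells stably expressing GLuc-SERCaMP, treated 16 h with compound (primary 1.53, 7.67, 38.3 uM; confirmation 11 concentrations, up to 76.6 uM), then 100 nM thapsigargin for 4 h. Secreted Gaussia luciferase in medium read by coelenterazine luminescence.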

[9] = Cell Viability qHTS for small molecule stabilizers of the endoplasmic reticulum resident proteome (AID 1508629); conditions: cell viability counter-screen, 100 nM thapsigargin for final 4 h;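 note: human SH-SY5Y neuroblastoma cells carrying the GLuc-SERCaMP reporter; compound exposure about 46 h in total before the viability read; % is set by controls: 0 for no effect and ±100 for the full control effect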
[10] = target: Calcium and integrin-binding protein 1 (Homo sapiens) (UniProt Q99828); test: Primary qHTS for Identification of Calcium Integrin Binding Protein 1 (CIB1) Competitor (AID 1508620);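 note: GST tagged CIB1 binding a fluorescein labelled alphaIIb integrin peptide tracer; top concentration of the series differs between compounds; % is set by controls: 0 for no effect and ±100 for the full control effect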
Method in brief: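 Fluorescence polarization competition: GST-tagged CIB1 (1 uM final) preincubated with compound 15 min at room temperature, then FITC-labelled alphaIIb peptide (100 nM final) added. After 15 min at room temperature, polarization read at Ex 480/Em 540.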

[11] = target: Cytochrome P450 2D6 (Homo sapiens) (UniProt P10635); test: Cytochrome P450 family 2 subfamily D member 6 (CYP2D6) small molecule antagonists: luciferase biochemical (cell-free) qHTS assay (AID 1645840; active = well fitted curve in the direction sought with a large enough effect in the repeat runs; an effect the other way counts as inactive or inconclusive; note: series mostly up to about 57 µM; % is set by controls: 0 for no effect and ±100 for the full control effect; nearly all actives have a fitted effect of over 55% in size)
Method in brief: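 P450-Glo luminescent screen: recombinant CYP2D6 enzyme–proluciferin substrate mix preincubated with compound 10 min at room temperature, then NADPH regeneration added for 1 h at room temperature. Detection reagent added for 20 min; luciferin light read as relative luminescence units.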

[12] = target: Cytochrome P450 2C9 (Homo sapiens) (UniProt P11712); test: Cytochrome P450 family 2 subfamily C member 9 (CYP2C9) small molecule antagonists: luciferase biochemical (cell-free) qHTS assay (AID 1645842; active = well fitted curve in the direction sought with a large enough effect in the repeat runs; an effect the other way counts as inactive or inconclusive; note: series mostly up to about 57 µM; % is set by controls: 0 for no effect and ±100 for the full control effect; nearly all actives have a fitted effect of over 55% in size)
Method in brief: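 Luminescence, after 20 min with luciferin detection reagent, reflected CYP2C9 turnover during a 1 h NADPH-driven reaction at 37C. Enzyme-substrate mix contained 0.4% bovine serum albumin and was preincubated with compound 10 min at room temperature.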

[13] = target: N-terminal Xaa-Pro-Lys N-methyltransferase 1 (Homo sapiens) (UniProt Q9BV86); test: Confirmatory qHTS for Inhibitors of N-terminal methyltransferase 1 (NTMT1): MTaseGlo Assay (AID 1645874); conditions: NTMT1 enzyme, MTase-Glo SAH luminescence; note: potency is the fitted concentration of half-maximal effect; nearly all actives have a fitted effect of over 65% in size
Method in brief: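 Compounds are incubated with 125 nM NTMT1 and 100 uM SAM for 15 min before the SPKRIA peptide (1 uM) starts a 30 min room-temperature methylation. SAH is measured by coupled luciferase luminescence and curves fitted to a Hill equation.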

Sequence of Papain (Carica papaya) (P00784 whole entry, looked up): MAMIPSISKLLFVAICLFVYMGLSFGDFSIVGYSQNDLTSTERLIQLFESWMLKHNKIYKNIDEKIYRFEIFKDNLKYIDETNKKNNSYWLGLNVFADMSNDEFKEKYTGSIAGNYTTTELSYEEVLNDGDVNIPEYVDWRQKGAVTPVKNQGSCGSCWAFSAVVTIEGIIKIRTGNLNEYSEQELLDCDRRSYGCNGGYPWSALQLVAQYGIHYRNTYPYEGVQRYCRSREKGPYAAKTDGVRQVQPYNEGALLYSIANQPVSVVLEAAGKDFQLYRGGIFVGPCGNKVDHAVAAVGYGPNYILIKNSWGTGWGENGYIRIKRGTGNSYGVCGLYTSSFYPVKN
Sequence of Single-stranded DNA cytosine deaminase (Homo sapiens) (Q9GZX7 whole entry, looked up): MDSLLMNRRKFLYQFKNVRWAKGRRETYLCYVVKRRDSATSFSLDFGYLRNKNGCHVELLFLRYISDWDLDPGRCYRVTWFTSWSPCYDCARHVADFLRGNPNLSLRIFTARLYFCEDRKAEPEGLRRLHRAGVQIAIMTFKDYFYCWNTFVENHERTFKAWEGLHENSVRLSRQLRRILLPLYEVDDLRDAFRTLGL
Sequence of Calcium and integrin-binding protein 1 (Homo sapiens) (Q99828 whole entry, looked up): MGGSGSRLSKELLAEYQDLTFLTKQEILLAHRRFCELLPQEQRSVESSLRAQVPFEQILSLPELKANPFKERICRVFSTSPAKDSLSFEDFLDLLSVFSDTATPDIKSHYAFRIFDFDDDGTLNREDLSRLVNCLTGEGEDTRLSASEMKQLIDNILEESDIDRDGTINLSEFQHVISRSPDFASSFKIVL
Sequence of Cytochrome P450 2C9 (Homo sapiens) (P11712 whole entry, looked up): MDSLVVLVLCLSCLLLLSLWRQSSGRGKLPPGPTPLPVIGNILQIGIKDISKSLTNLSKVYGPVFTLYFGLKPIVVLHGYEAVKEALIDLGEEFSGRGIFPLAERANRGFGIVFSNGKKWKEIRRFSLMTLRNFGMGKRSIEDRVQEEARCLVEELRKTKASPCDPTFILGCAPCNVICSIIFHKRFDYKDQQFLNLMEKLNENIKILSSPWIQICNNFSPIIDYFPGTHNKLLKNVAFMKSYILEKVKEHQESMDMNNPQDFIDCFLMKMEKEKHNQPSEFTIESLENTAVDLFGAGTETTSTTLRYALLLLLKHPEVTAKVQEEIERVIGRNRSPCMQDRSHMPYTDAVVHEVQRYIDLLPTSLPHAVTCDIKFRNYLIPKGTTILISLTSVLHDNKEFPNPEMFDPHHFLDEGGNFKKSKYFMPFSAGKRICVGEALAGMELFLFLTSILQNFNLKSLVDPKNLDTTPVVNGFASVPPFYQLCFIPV
Sequence of Cytochrome P450 2D6 (Homo sapiens) (P10635 whole entry, looked up): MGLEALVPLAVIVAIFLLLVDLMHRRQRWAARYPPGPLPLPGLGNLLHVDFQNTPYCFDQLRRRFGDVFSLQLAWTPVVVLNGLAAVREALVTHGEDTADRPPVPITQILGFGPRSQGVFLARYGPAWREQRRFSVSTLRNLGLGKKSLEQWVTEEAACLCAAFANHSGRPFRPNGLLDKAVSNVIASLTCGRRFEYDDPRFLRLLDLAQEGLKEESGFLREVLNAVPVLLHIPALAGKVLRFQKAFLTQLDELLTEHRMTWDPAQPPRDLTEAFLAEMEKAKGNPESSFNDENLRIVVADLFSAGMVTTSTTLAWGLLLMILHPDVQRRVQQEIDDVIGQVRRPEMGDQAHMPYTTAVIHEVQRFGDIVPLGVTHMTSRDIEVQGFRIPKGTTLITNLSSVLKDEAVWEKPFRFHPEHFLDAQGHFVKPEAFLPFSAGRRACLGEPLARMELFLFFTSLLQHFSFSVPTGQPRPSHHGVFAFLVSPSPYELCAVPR
Sequence of N-terminal Xaa-Pro-Lys N-methyltransferase 1 (Homo sapiens) (Q9BV86 whole entry, looked up): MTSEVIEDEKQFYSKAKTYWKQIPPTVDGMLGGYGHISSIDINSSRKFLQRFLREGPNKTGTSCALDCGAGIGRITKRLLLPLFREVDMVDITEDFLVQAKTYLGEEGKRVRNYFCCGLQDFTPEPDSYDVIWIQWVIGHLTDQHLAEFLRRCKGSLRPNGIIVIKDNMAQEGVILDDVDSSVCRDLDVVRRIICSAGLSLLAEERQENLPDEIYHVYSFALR

CC12C(=O)OC(=O)C1(C)C1CCC2O1 (stereo not drawn)
inactive: outcome [1] | Potency [2] | Potency [3] | outcome [4] | Potency [5] | Potency (Papain (Carica papaya))

Cc1cc(NC2CCCCC2)nc(-n2nc(C)cc2C)n1
inactive: outcome [1] | Potency [2] | Potency [3] | Potency [6] | Potency [5] | Potency (Papain (Carica papaya))

NCCSSCCN
inactive: outcome [1] | Potency [2] | Potency [6] | outcome [4] | Potency [5] | Potency (Papain (Carica papaya))

Cc1ccc(S(=O)(=O)/C=C/C#N)cc1
active: Potency [6] 1.41 µM
inactive: outcome [1] | Potency [2] | Potency [3] | Potency [5] | Potency (Papain (Carica papaya))

CSc1nc(N)c2ncn([C@@H]3O[C@H](COP(=O)(O)OP(=O)(O)OP(=O)(O)O)[C@@H](O)[C@H]3O)c2n1
inactive: outcome [1] | Potency [2] | Potency [3] | Potency [6] | Potency [5] | Potency (Papain (Carica papaya))

Nc1nc(Cl)nc2c1ncn2[C@@H]1O[C@H](COP(=O)(O)OP(=O)(O)OP(=O)(O)O)[C@@H](O)[C@H]1O
inactive: outcome [1] | Potency [2] | Potency [3] | Potency [5] | Potency (Papain (Carica papaya))

NC[C@@H]1O[C@H](C23CC4CC(CC(C4)C2)C3)Cc2c1ccc(O)c2O
inactive: outcome [1] | Potency [2] | Potency [6] | outcome [4] | Potency [5] | Potency (Papain (Carica papaya))

CCCCCCCCCCCCCCCC(=O)OC(CC(=O)O)C[N+](C)(C)C (stereo not drawn)
inactive: outcome [1] | Potency [2] | Potency [6] | outcome [4] | Potency [5] | Potency (Papain (Carica papaya))

NC(=O)C1=CN(C2OC(COP(=O)(O)OP(=O)(O)OC[C@H]3O[C@@H](n4cnc5c(N)ncnc54)[C@H](OP(=O)(O)O)[C@@H]3O)C(O)C2O)C=CC1 (stereo partly drawn)
inactive: outcome [1] | Potency [2] | Potency [3] | Potency [6] | Potency (Papain (Carica papaya))

O=C(Nc1cccc(C(=O)Nc2ccc(S(=O)(=O)O)c3cc(S(=O)(=O)O)cc(S(=O)(=O)O)c23)c1)Nc1cccc(C(=O)Nc2ccc(S(=O)(=O)O)c3cc(S(=O)(=O)O)cc(S(=O)(=O)O)c23)c1
active: Potency (Papain (Carica papaya)) 3.16 µM
inactive: outcome [1] | Potency [2] | Potency [3] | Potency [6] | Potency [5]

CCCCC#Cc1nc(NC)c2ncn([C@@H]3O[C@H](CO)[C@@H](O)[C@H]3O)c2n1
inactive: outcome [1] | Potency [2] | Potency [3] | Potency [5] | Potency (Papain (Carica papaya))

COc1ccc2c(c1)CCC1C2CC[C@@]2(C)C1CC[C@@H]2NCCCCCCN1C(=O)CCC1=O (stereo partly drawn)
inactive: outcome [1] | Potency [2] | Potency [3] | outcome [4] | Potency [5] | Potency (Papain (Carica papaya))

O=C(CCCCCN1CCN(c2ccccc2-c2ccccc2)CC1)NC1CCCc2ccccc21 (stereo not drawn)
inactive: outcome [1] | Potency [2] | Potency [3] | Potency [6] | Potency (Papain (Carica papaya))

CC(C)(C=O)Cc1cc(C(C)(C)C)c(O)c(C(C)(C)C)c1
inactive: outcome [1] | Potency [2] | Potency [3] | Potency [6] | Potency [5] | Potency (Papain (Carica papaya))

CCCN(CC1CC1)c1nc(C)nc(Nc2c(Cl)cc(Cl)cc2Cl)c1Cl
inactive: outcome [1] | Potency [2] | Potency [6] | outcome [4] | Potency [7] | Potency [8] | max response [9] 17.8% | Potency [5] | Potency (Papain (Carica papaya))

Nc1nc(Cl)nc2c1ncn2[C@@H]1O[C@H](CO)[C@@H](O)[C@H]1O
inactive: outcome [1] | Potency [2] | Potency [3] | Potency [6] | Potency [5] | Potency (Papain (Carica papaya))

CCCCCCCC/C=C\CCCCCCCC(=O)NCCO
active: Potency [5] 12.6 µM
inactive: outcome [1] | Potency [2] | Potency [6] | outcome [4] | Potency [7] | Potency [8] | max response [9] 21.6% | Potency (Papain (Carica papaya))

CN(C)c1nc(N)c(C(=O)N=C(N)N)nc1Cl
inactive: outcome [1] | Potency [2] | Potency [3] | outcome [4] | Potency [5] | Potency (Papain (Carica papaya))

NS(=O)(=O)C#Cc1ccccc1
inactive: outcome [1] | Potency [2] | Potency [3] | outcome [4] | Potency [5] | Potency (Papain (Carica papaya))

Cn1c(=O)c2[nH]c(-c3ccccc3)nc2n(C)c1=O
inactive: outcome [1] | Potency [2] | Potency [3] | Potency [5] | Potency (Papain (Carica papaya))

CNC(=O)[C@H]1O[C@@H](n2cnc3c(NCc4cccc(I)c4)ncnc32)[C@H](O)[C@@H]1O
inactive: outcome [1] | Potency [2] | Potency [3] | Potency [5] | Potency (Papain (Carica papaya))

NO
inactive: outcome [1] | Potency [3] | Potency [6] | Potency [5] | Potency (Papain (Carica papaya))
active: Potency [2] 56.2 µM

O=C(O)CC[C@@H](C(=O)O)N1C(=O)c2ccccc2C1=O
inactive: outcome [1] | Potency [2] | Potency [3] | Potency [6] | Potency (Papain (Carica papaya))

CCCCCCCCCCCCCCCCCC(=O)OC(CC(=O)O)C[N+](C)(C)C (stereo not drawn)
inactive: outcome [1] | Potency [2] | Potency [6] | outcome [4] | Potency [5] | Potency (Papain (Carica papaya))

O=C(Nc1ccccc1)c1cc([N+](=O)[O-])ccc1Cl
inactive: outcome [1] | Potency [2] | Potency [3] | outcome [4] | Potency [7] | Potency [8] | max response [9] -26.2% | Potency [5] | Potency (Papain (Carica papaya))

Cn1ncc(S(=O)(=O)Cc2ccccc2)c(Br)c1=O
inactive: outcome [1] | Potency [2] | Potency [3] | Potency [5] | Potency (Papain (Carica papaya))

N=c1ccn2c(n1)O[C@H]1[C@H](O)[C@@H](CO)O[C@H]12
inactive: outcome [1] | Potency [2] | Potency [3] | outcome [4] | Potency [5]

O=C(/C=C/c1ccc(O)cc1)c1ccc(O)cc1O
inactive: outcome [1] | Potency [2] | Potency [3] | outcome [4] | Potency [7] | Potency [5] | Potency (Papain (Carica papaya))

C=C[C@H]1CN2CC[C@@H]1C[C@@H]2[C@@H](O)c1ccnc2ccc(OC)cc12
active: Potency [7] 3.98 µM | Potency [8] 31.6 µM
inactive: outcome [1] | Potency [6]

C=C[C@@H]1CN2CC[C@@H]1C[C@H]2[C@H](O)c1ccnc2ccc(OC)cc12
inactive: outcome [1] | Potency [6]

CN(CCCOc1ccc(Cc2ccccc2)cc1)CCC(=O)O
inactive: outcome [1] | outcome [4] | Potency [10] | Potency [11] | Potency [12] | Potency (Papain (Carica papaya))

N.N.N.N.N.N.N.N.N.N.N.N.N.N.O.O.[Ru+4].[Ru+5].[Ru+5]
active: Potency [2] 39.8 µM | Potency [7] 7.08 µM | Potency [8] 7.08 µM | Potency [13] 27.4 µM
inactive: outcome [1] | Potency [6] | Potency (Papain (Carica papaya))
